Source: PubChem BioAssay (NCI)
Where “and” joins values, the source holds several entries; their conditions need not be identical. Equal entries are not always repeated. Compounds without any hit were thinned out: in the full panel of roughly 79,000, 15% have a hit. No stated cut-off is given here; in the data, active means growth inhibition above about 70%; inactive means the rest.

Tests used:
[1] = NCI Yeast Anticancer Drug Screen. Data for the rad50 strain (AID 155);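 further: 0% = growth of vehicle-only cultures of the same strain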; settings: S. cerevisiae rad50 strain growth inhibition, hits give high values; at 50.0 µM unless noted
Outline: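 Readout: growth inhibition relative to vehicle-treated cultures. Compound exposure was carried out in a genetically defined yeast strain deficient in DNA damage repair.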

[2] = NCI Yeast Anticancer Drug Screen. Data for the mec2-1 strain (AID 157); settings: S. cerevisiae mec2-1 strain, hits give high values; at 50.0 µM unless noted
Outline: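 Yeast mec2-1 mutant treated with compound. Readout: growth inhibition vs vehicle controls.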

[3] = NCI Yeast Anticancer Drug Screen. Data for the sgs1 mgt1 strain (AID 161);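 further: 0% = growth of cultures given vehicle only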; settings: S. cerevisiae sgs1 mgt1 strain, hits give high values; at 50.0 µM unless noted
Outline: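 Read-out: growth inhibition vs vehicle controls. Cells: mutant yeast strain deficient in DNA damage repair.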

[4] = NCI Yeast Anticancer Drug Screen. Data for the cln2 rad14 strain (AID 165);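 further: 0% = growth equal to vehicle treated cultures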; settings: S. cerevisiae cln2 rad14 strain, hits give high values; at 50.0 µM unless noted
Outline: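 cln2 rad14 yeast strain; compound exposure; growth inhibition read vs vehicle controls.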

[5] = NCI Yeast Anticancer Drug Screen. Data for the bub3 strain (AID 167); settings: S. cerevisiae bub3 mutant strain, hits give high values; at 50.0 µM unless noted
Outline: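 Readout: yeast growth inhibition, expressed relative to vehicle-only wells. The test organism is a mutant strain from a panel with lesions in DNA repair or checkpoint genes.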

[6] = NCI Yeast Anticancer Drug Screen. Data for the mlh1 rad18 strain (AID 175); settings: S. cerevisiae mlh1 rad18 strain growth inhibition, hits give high values; at 50.0 µM unless noted
Outline: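 Yeast w/ defined DNA-repair lesions; compound exposure; growth vs vehicle controls → % inhibition.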

Measured: growth inhibition

Cc1ccc(O)c(C=NCCN=Cc2cc(C)ccc2O)c1.[Cu+2]
inactive: [1] 1.9% | [2] 5.25% | [3] 6.15% | [4] 8.45% | [5] -20.6% | [6] 13.3%

O=C(OC1c2cccc3cccc(c23)C1O)c1ccccc1 (stereo not given)
inactive: [1] 8.2% | [2] -2.45% | [3] 1.55% | [4] 2.65% | [5] 5.85% | [6] 1.75%

CCCCCCC(=O)C/C(=N/NC(N)=S)C(=O)NC1C2CC3CC(C2)CC1C3 (stereo not given)
inactive: [1] -14.8% | [2] -19.2% | [3] -48.7% | [4] 29.4% | [5] -2.3% | [6] -34.5%

NC(=O)C1(N2CCCC2)CCN(Cc2ccccc2)CC1
inactive: [1] -9.2% | [2] -18.9% | [3] -17.6% | [4] -1.6% | [5] -10.6% | [6] -15.8%

O=C1N=CN=C2C=CC(Cl)=C(I)C12 (stereo not given)
inactive: [1] 0.85% | [2] 16.1% | [3] 19.5% | [4] 5.35% | [5] 29.9% | [6] 4.15%

CCN1CCC(S(=O)(=O)CCS(=O)(=O)C2CCN(CC)C2)C1 (stereo not given)
inactive: [1] -6.3% | [2] 0.55% | [3] 11.7% | [4] 3.6% | [5] 17.3% | [6] 2.05%

COc1ccc2nc3cc(Cl)ccc3c(Nc3ccccc3-c3ccccc3Nc3c4ccc(Cl)cc4nc4ccc(OC)cc34)c2c1
inactive: [1] 6.85% | [2] -8.75% | [3] -18.1% | [4] 17.5% | [5] 2.1% | [6] -27.8%

CCC12C=CCN3CC[C@@]4(c5cc([C@@]6(C(=O)OC)C[C@@H]7CN(CCc8c6[nH]c6ccccc86)C[C@](O)(CC)C7)c(OC)cc5N(C)[C@H]4[C@@](O)(C(=O)NCCCCCCCCCCCC(=O)O)[C@@H]1O)C32 (stereo not given in full)
inactive: [1] 19% | [2] 19.8% | [3] 21.6% | [4] 5% | [5] 25.3% | [6] -17.6%

c1ccc2[nH]c(CSc3nc4ccccc4s3)nc2c1
inactive: [1] 10.1% | [2] 17.2% | [3] 37.5% | [4] 33.6% | [5] -0.75% | [6] 28.6%

Cn1c2c(c3ccccc31)CCN(CCCCN1CCN(c3ccccc3)CC1)C2=O
inactive: [1] 3.8% | [2] -17.5% | [3] -36% | [4] 3.55% | [5] -11.2% | [6] -7.35%

CCCCCC=C(c1cc(Cl)c(OC)c(C(N)=O)c1)c1cc(Cl)c(OC)c(C(N)=O)c1
inactive: [1] -20.1% | [2] -9.35% | [3] -12.4% | [4] -92.9% | [5] 5.5% | [6] -13.9%

CCCCC1=C(c2ccccc2)/C(=N/Nc2ccc([N+](=O)[O-])cc2[N+](=O)[O-])c2ccccc21
inactive: [1] 12.7% | [2] -1.45% | [3] 5.65% | [4] -2.85% | [5] 1.2% | [6] 9%

O=c1[nH]cnc2c1ccc1[nH]ncc12
inactive: [1] 9.45% | [2] 0.2% | [3] -3.35% | [4] -42.2% | [5] -1.05% | [6] 5.4%

Cc1c2c(c(C)c3c1C(=O)c1cc4c(cc1C3=O)OCO4)OCO2
inactive: [1] -9.1% | [2] -4.35% | [3] -5.35% | [4] -4.7% | [5] -31.9% | [6] -15.4%

COC(=O)C(=O)c1c(C(=O)OC)nc2nnc(N)n2c1-c1cccc([N+](=O)[O-])c1
inactive: [1] 23.6% | [2] -4.35% | [3] 3.1% | [4] 17.3% | [5] 12.4% | [6] 18%

NC(=S)Nc1ccc(-c2ccccc2)cc1
inactive: [1] 17.4% | [2] 25.9% | [3] 49.1% | [4] -1.65% | [5] 22.8% | [6] 40.3%

C[n+]1ccc(/C=N/O)cc1
inactive: [1] -5.05% | [2] -22.4% | [3] -0.45% | [4] 2.95% | [5] 8.45% | [6] -11.2%

Cc1cc2ccccc2n1/C=C/C1=[N+](C)c2ccccc2C1(C)C
inactive: [1] 10.3% | [2] 6.25% | [3] 10.5% | [4] -38.9% | [5] 8.1% | [6] 25.9%

Nc1[nH]c(=O)[nH]c(=O)c1[N+](=O)[O-]
inactive: [1] 5.4% | [2] -6.8% | [3] -7.1% | [4] -8.5% | [5] -9.35% | [6] -3.15%

CCCCCCCCCC=O
inactive: [1] -2.05% | [2] 8% | [3] -11.5% | [4] 10.6% | [5] 23.7% | [6] 6.8%

Cc1ccc(C)n1-c1ccccc1
inactive: [1] -12.6% | [2] -37.5% | [3] -7.75% | [4] 9% | [5] -8.2% | [6] -19.4%

Clc1ccc(OCC(COc2ccccc2)Oc2nc(-c3ccccc3)nc(-c3ccccc3)n2)cc1 (stereo not given)
inactive: [1] -14.2% | [2] 2.25% | [3] 3.1% | [4] -5.8% | [5] -8.6% | [6] -17.1%

CCOC(=O)C(C#N)(CC(=O)OC)C(c1cccc2ccccc12)c1cccc2ccccc12 (stereo not given)
inactive: [1] 10.9% | [2] -12.7% | [3] 12.7% | [4] 21% | [5] -7.15% | [6] 13.8%

CCC(C)C(NC(=O)Cc1ccccc1)C(=O)O (stereo not given)
inactive: [1] 4.55% | [2] -9.45% | [3] -4.1% | [4] -23.2% | [5] 8.95% | [6] 5.75%

Cc1cc(C)c(-c2c(C)cc(C)c(C(=O)c3ccc([N+](=O)[O-])cc3)c2C)c(C)c1C(=O)c1ccc([N+](=O)[O-])cc1
inactive: [1] 25.7% | [2] 2.85% | [3] 11.8% | [4] 9.25% | [5] 3.2% | [6] 8.85%

Cc1ccc(S(=O)(=O)N2CCC(CCl)N(S(=O)(=O)c3ccc(C)cc3)CC2CCl)cc1 (stereo not given)
inactive: [1] 18.1% | [2] 3.6% | [3] 0.95% | [4] -9.05% | [5] 3.45% | [6] 7.8%

O=c1[nH]c(=O)c2[nH]c(Br)nc2[nH]1
inactive: [1] 2.35% | [2] -4.3% | [3] -12.7% | [4] 0.2% | [5] -8.45% | [6] 3.85%

N#CC1CSCC1=O (stereo not given)
inactive: [1] -6.5% | [2] -8.8% | [3] -20.4% | [4] -12.8% | [5] 9.9% | [6] -1.9%

O=C(CCCN1CCC2(CC1)C(=NC1CCCCC1)NC(=O)N2c1ccccc1)c1ccc(F)cc1
inactive: [1] -10.8% | [2] -3.6% | [3] -3% | [4] 3.45% | [5] 13.7% | [6] -6.85%

CCCCCCCC[n+]1ccc(C#N)cc1
inactive: [1] 11.7% | [2] 4% | [3] 14.3% | [4] 15.9% | [5] 5.65% | [6] 19%

Cl
inactive: [1] -13.4% and -6.25% | [2] -29.2% and 17.5% | [3] -10.4% and 1.8% | [4] -0.9% and 2.2% | [5] -5.15% and -38% | [6] -16% and -32.6%

COc1cc(C)c(C)c(OC(=O)c2c(C)c(C)c(OC)c(C)c2OC)c1C
inactive: [1] 10.3% | [2] -17.1% | [3] 11.3% | [4] 8.9% | [5] 23.6% | [6] 16.1%

CC(=O)Nc1cccc(Br)c1
inactive: [1] -18.1% | [2] -23.6% | [3] -18.1% | [4] -12.8% | [5] -25.5% | [6] -19.1%

CC(=O)OC1COC(N2C(=O)C(=O)c3c(C)cc(Cl)nc32)C(OC(C)=O)C1OC(C)=O (stereo not given)
inactive: [1] -22.6% | [2] -15.7% | [3] -22.4% | [4] -24.1% | [5] -24.1% | [6] -8.3%

O=C(C/C(CCC(=O)N(Cc1ccccc1)Cc1ccccc1)=N/Nc1ccc([N+](=O)[O-])cc1[N+](=O)[O-])c1ccccc1
inactive: [1] 42.9% | [2] 29.9% | [3] 60% | [4] 41.6% | [5] 1.05% | [6] 61.8%

NNC(=O)c1nnn(CCc2ccccc2)c1C(=O)NN
inactive: [1] -1.45% | [2] 3.25% | [3] -1.15% | [4] 5.55% | [5] -9.55% | [6] -3.9%

C=C1CC2(OC1=O)c1ccccc1C=Cc1ccccc12
inactive: [1] 26.8% | [2] 13.4% | [3] 55.1% | [4] 48.8% | [5] 47.5% | [6] 50.4%

N#Cc1c(O)c(N=Nc2ccc(Cl)cc2)c(=O)n2c1[nH]c1ccccc12
inactive: [1] 11.6% | [2] 14.2% | [3] 21.2% | [4] 28.9% | [5] 10.5% | [6] 18.7%

CCOC(=O)C1=C(O)c2ccccc2C(=O)C1=O
inactive: [1] 7.35% | [2] 3.8% | [3] 21.6% | [4] 11.3% | [5] 13.2% | [6] 8.95%

O=c1cc(CBr)c2ccc(O)cc2o1
inactive: [1] -34.1% | [2] 2.55% | [3] -23.8% | [4] 8.3% | [5] -18.2% | [6] -44.5%
